# Data published in the supplement of paper PMC10849652.
# The full data set covers some 7,900 targets. This sample favours those with a hit. About 0.6% of all pairs of compound and target were hits. A number with no mark means an inactive call.
# What was measured:
# Experiment in all cases: log2 fold change, soluble protein after heating vs DMSO (PISA); higher = thermal stabilisation; K562 cells, 10 uM, 30 min; active = over 0.2 and 3.5 SD of the protein, either way, in both replicates (recomputed)
# erlotinib = compound: C#Cc1cccc(Nc2ncnc3cc(OCCOC)c(OCCOC)cc23)c1 [erlotinib]
# Procedure, shortened: (§1)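 Quantification of soluble protein used TMTpro 16plex LC-MS/MS, with channel sums equalised. Samples were the supernatant after 21,000xg for 90 min of pooled aliquots from K562 cells (2×10^6 cells/mL) treated with 10 μM compound for 30 min, heated for 3 min over 48°C-58°C, and extracted in PBS with 0.5% NP-40 at 4°C. Values, from duplicates, describe thermal stability against control samples on a log2 fold-change scale.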
# [1] = compound: C/C(=N\NC(=O)C1=CC(=CC=C1)S(=O)(=O)N2CCOCC2)/C3=C(C=CC(=C3)Cl)O
# Procedure, shortened: as §1
# [2] = compound: C1=CC(=C(C=C1Cl)C2=NC3=NC=CN=C3C(=N2)NC4=CC=NC=C4)F
# Procedure, shortened: as §1
# [3] = compound: C1=CC(=CC=C1C2=NC3=C(N2)C=C(C=C3)C(=O)N)OC4=CC=C(C=C4)Cl
# Procedure, shortened: as §1
# [4] = compound: C1=CC2=C(C=CC(=C2)/C=C\3/C(=O)NC(=NCC4=CC=CS4)S3)N=C1
# Procedure, shortened: as §1
# [5] = compound: C1=CC2=NC=CN=C2C=C1/C=C/3\C(=O)NC(=O)S3
# Procedure, shortened: as §1
# [6] = compound: C1=CC=C(C=C1)C2=NC(=C(N2)C3=CC=NC=C3)C4=CC(=C(C=C4)Cl)O
# Procedure, shortened: as §1
# [7] = compound: C1=CC=C2C(=C1)C3=NNC4=CC=CC(=C43)C2=O
# Procedure, shortened: as §1
# [8] = compound: C1CCN(C1)C(=O)NC2=CC=CC(=C2)NC3=NC=C(C(=N3)NCCC4=CN=CN4)Br
# Procedure, shortened: as §1
# [9] = compound: C1CN(CCC1(CC2=CC=C(C=C2)Cl)N)C3=NC=NC4=C3C=CN4
# Procedure, shortened: as §1
# IRAK-1-4 Inhibitor I = compound: C1COCCN1CCN2C3=CC=CC=C3N=C2NC(=O)C4=CC(=CC=C4)[N+](=O)[O-] [IRAK-1-4 Inhibitor I]
# Procedure, shortened: as §1
# ibrutinib = compound: C=CC(=O)N1CCC[C@@H](n2nc(-c3ccc(Oc4ccccc4)cc3)c3c(N)ncnc32)C1 [ibrutinib]
# Procedure, shortened: as §1
# [10] = compound: CC(=O)c1cnc2ccc(-c3cc(Cl)c(O)c(Cl)c3)nc2c1N[C@H]1CC[C@H](CN(C)C)CC1
# Procedure, shortened: as §1
# ralimetinib = compound: CC(C)(C)Cn1c(N)nc2ccc(-c3[nH]c(C(C)(C)C)nc3-c3ccc(F)cc3)nc21 [ralimetinib]
# Procedure, shortened: as §1
# [11] = compound: CC(C)(O)CC(=O)NCCn1ccc2ncnc(Nc3ccc(Oc4cccc(C(F)(F)F)c4)c(Cl)c3)c21
# Procedure, shortened: as §1
# [12] = compound: CC(C)C1=C2N=C(C=C(N2N=C1)NCC3=CC=CC=C3)NCCCCCCN
# Procedure, shortened: as §1
# [13] = compound: CC(C)C[C@@H](C=O)NC(=O)[C@H](CC(C)C)NC(=O)[C@H](CC(C)C)NC(=O)OCc1ccccc1
# Procedure, shortened: as §1
# pinometostat = compound: CC(C)N(C[C@H]1O[C@@H](n2cnc3c(N)ncnc32)[C@H](O)[C@@H]1O)[C@H]1C[C@@H](CCc2nc3cc(C(C)(C)C)ccc3[nH]2)C1 [pinometostat]
# Procedure, shortened: as §1
# [14] = compound: CC1=C(C(CC(=O)N1)C2=CC=C(C=C2)C(F)(F)F)C(=O)NC3=C(C=C4C(=C3)C=NN4)F
# Procedure, shortened: as §1
# [15] = compound: CC1=C(C2=C(C=C1)C(=O)C3=CC=CC=C3N2CCCN)C
# Procedure, shortened: as §1
# UniProt Q99961, sequence (Q99961 whole entry, looked up): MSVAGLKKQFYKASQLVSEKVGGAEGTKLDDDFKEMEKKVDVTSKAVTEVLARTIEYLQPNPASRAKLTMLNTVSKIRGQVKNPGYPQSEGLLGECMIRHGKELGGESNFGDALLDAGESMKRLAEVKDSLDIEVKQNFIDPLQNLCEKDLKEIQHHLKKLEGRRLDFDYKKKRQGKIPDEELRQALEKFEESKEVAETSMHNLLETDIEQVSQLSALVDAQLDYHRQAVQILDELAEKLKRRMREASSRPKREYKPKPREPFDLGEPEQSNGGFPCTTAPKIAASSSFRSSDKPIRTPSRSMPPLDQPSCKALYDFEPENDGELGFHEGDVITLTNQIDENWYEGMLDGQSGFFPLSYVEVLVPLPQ
# UniProt Q86TU7, sequence (Q86TU7 whole entry, looked up): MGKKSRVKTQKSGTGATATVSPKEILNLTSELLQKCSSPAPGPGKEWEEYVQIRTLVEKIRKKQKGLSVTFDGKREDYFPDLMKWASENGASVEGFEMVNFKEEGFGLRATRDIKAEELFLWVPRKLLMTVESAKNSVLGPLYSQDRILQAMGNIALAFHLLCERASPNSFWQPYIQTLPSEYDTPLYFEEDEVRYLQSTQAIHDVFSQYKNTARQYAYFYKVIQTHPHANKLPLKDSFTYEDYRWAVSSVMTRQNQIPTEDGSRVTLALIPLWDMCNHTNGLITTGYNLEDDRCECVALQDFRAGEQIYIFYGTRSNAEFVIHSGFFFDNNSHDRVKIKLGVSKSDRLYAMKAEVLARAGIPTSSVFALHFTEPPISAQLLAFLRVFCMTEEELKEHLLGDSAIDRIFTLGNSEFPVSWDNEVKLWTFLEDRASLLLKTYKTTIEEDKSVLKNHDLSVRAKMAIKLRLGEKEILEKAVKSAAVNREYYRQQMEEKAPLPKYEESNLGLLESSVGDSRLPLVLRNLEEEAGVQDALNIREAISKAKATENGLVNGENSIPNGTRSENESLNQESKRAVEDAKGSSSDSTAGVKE
# UniProt Q9NTZ6, sequence (Q9NTZ6 whole entry, looked up): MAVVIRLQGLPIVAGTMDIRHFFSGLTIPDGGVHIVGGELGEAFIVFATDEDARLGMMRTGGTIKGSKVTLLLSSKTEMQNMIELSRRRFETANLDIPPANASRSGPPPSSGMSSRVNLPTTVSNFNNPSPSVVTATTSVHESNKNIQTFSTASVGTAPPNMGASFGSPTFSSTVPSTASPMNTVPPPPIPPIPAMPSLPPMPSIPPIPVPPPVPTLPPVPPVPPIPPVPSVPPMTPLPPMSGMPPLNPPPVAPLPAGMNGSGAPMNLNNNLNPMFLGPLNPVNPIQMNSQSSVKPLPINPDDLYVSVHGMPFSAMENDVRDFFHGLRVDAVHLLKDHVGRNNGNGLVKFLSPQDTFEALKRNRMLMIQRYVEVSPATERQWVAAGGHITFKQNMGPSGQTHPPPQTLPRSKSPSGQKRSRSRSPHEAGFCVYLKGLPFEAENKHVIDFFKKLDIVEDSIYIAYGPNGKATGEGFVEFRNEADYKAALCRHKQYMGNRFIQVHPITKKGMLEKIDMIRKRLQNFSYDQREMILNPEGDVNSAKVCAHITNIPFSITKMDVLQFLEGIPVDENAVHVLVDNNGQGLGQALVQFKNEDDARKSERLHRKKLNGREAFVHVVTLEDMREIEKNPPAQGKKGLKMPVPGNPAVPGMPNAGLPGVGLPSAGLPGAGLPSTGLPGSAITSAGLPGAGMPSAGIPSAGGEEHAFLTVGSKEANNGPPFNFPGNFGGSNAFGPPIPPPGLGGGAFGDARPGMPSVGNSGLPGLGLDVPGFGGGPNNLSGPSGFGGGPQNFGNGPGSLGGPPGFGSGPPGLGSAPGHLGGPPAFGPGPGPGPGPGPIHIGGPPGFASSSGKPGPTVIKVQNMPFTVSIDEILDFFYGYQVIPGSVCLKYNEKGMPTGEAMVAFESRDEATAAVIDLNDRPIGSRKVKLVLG
# UniProt P40938, sequence (P40938 whole entry, looked up): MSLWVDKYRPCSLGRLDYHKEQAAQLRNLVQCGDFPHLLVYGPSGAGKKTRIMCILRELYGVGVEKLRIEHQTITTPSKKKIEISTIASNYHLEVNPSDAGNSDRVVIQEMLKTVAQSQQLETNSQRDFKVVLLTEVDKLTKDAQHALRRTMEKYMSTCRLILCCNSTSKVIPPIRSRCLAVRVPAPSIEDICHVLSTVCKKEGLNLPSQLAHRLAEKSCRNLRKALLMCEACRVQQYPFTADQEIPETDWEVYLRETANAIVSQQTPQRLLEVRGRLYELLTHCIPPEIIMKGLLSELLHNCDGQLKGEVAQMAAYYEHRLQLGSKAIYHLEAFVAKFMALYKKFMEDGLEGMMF
# UniProt Q8N5L8, sequence (Q8N5L8 whole entry, looked up): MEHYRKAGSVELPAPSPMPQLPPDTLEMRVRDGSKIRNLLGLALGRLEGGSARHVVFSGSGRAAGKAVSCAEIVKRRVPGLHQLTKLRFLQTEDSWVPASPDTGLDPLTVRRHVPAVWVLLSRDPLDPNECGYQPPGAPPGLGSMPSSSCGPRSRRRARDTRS
# UniProt Q06609, sequence (Q06609 whole entry, looked up): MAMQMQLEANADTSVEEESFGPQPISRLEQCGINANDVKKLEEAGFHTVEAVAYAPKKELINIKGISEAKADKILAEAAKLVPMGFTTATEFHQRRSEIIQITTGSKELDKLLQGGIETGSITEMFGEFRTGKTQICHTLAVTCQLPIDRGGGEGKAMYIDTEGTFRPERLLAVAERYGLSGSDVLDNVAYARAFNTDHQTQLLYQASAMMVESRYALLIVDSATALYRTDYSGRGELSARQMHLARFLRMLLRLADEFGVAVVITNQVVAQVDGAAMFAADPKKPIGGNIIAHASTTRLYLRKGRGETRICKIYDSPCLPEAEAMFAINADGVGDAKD
# UniProt Q13464, sequence (Q13464 whole entry, looked up): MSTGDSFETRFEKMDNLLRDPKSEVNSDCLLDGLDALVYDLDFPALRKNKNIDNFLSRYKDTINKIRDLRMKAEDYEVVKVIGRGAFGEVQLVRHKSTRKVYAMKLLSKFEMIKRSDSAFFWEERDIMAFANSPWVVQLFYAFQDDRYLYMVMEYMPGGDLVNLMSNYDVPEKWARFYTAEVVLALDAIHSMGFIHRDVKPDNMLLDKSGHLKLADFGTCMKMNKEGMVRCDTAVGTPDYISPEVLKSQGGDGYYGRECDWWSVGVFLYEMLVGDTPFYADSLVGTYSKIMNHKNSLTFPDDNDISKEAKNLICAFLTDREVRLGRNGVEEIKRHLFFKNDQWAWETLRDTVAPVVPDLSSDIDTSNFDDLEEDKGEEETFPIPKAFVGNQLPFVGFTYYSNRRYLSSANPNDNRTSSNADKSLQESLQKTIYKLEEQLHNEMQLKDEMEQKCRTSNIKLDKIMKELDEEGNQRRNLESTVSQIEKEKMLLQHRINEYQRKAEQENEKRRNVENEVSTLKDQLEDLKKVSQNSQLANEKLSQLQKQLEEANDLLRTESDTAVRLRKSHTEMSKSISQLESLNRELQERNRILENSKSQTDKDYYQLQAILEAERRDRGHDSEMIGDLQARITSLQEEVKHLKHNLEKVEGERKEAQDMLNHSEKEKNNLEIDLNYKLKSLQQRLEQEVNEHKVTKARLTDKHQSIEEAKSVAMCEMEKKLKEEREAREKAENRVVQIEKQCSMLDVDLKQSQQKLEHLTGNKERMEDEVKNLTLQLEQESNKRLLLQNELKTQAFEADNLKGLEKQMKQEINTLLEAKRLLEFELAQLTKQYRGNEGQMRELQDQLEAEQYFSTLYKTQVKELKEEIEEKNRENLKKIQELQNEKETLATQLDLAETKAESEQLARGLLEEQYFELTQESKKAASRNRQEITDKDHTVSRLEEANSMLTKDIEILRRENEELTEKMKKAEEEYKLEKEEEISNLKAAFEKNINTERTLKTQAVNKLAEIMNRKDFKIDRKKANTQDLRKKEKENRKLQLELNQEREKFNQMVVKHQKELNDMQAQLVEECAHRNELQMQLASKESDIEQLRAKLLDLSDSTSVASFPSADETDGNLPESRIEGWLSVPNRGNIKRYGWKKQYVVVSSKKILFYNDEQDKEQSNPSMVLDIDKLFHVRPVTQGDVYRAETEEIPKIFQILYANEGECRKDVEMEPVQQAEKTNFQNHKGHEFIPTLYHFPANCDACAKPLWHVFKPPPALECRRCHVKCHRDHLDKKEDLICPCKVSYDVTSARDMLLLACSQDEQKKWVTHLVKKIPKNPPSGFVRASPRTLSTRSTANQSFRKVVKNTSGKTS
# UniProt Q92696, sequence (Q92696 whole entry, looked up): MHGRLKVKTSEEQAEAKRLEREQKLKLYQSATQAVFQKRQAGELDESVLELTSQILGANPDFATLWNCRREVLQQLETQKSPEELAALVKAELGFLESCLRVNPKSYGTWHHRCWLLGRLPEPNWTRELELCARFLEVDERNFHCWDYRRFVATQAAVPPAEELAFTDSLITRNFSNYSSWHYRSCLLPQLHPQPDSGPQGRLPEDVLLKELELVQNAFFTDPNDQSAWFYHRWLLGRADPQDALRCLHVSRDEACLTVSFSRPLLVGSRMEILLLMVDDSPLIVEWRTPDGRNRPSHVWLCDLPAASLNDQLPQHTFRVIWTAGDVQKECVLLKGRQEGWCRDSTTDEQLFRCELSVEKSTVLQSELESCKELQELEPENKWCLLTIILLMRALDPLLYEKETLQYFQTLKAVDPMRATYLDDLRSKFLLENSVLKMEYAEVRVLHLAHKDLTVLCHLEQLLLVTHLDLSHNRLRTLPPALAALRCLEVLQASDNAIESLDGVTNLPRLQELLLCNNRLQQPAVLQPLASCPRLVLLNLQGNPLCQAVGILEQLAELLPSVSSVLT
# UniProt Q96IZ7, sequence (Q96IZ7 whole entry, looked up): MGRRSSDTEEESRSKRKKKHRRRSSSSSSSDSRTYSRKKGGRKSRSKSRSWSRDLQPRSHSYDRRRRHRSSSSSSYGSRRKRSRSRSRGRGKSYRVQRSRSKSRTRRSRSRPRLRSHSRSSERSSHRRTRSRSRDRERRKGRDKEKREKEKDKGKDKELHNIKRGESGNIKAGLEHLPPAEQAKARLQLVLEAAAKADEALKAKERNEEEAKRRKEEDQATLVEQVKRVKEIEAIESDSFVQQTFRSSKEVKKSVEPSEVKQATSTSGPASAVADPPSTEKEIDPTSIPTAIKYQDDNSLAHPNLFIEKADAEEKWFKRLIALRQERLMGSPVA
Target,log2 fold change (erlotinib),log2 fold change [1],log2 fold change [2],log2 fold change [3],log2 fold change [4],log2 fold change [5],log2 fold change [6],log2 fold change [7],log2 fold change [8],log2 fold change [9],log2 fold change (IRAK-1-4 Inhibitor I),log2 fold change (ibrutinib),log2 fold change [10],log2 fold change (ralimetinib),log2 fold change [11],log2 fold change [12],log2 fold change [13],log2 fold change (pinometostat),log2 fold change [14],log2 fold change [15]
RPS19 (UniProt P39019),-0.141,-0.102,-0.274,0.057,-0.082,-0.044,-0.026,-0.015,0.094,-0.145,-0.085,0.052,0.05,0.064,0.03,-0.025,0.039,0.084,0.026,-0.523 (active)
RAD51 (UniProt Q06609),0.29,0.06,0.044,0.032,0.067,0.017,-0.025,-0.032,-0.014,0.013,0.017,0.013,-0.061,-0.074,-0.059,-0.016,0.048,-0.024,0.05,0.102
RCN3 (UniProt Q96D15),0.033,0.013,0.058,0.048,0.03,-0.029,-0.057,-0.023,0.07,-0.103,0.131,0.075,-0.048,-0.013,0.013,0.047,0.026,-0.035,0.05,-0.031
RFC3 (UniProt P40938),-0.04,0.108,0.033,0.005,0.066,0.007,0.046,0.046,-0.06,0.054,0.003,0.025,-0.101,0.021,-0.087,-0.012,-0.047,-0.057,0,0.09
RBM12 (UniProt Q9NTZ6),0.092,0.187,0.123,-0.022,0.117,-0.003,-0.008,0.011,-0.046,0.006,-0.042,-0.018,-0.135,-0.037,-0.145,-0.237,0.009,-0.043,0.012,-0.007
RBBP6 (UniProt Q7Z6E9),-0.01,0.005,0.014,-0.034,-0.037,0,0.025,-0.005,-0.067,0.003,-0.099,-0.082,-0.114,0.02,0.044,-0.089,-0.023,-0.078,-0.021,-0.022
ROCK1 (UniProt Q13464),0.049,-0.025,0.042,-0.007,0.199,0.027,-0.007,-0.018,0.032,0.205,-0.019,0.013,0.015,0.031,-0.079,-0.026,0.012,0.027,0.249 (active),-0.013
RPS5 (UniProt P46782),-0.149,-0.087,-0.193,0.038,-0.047,-0.045,-0.003,0.008,0.022,-0.125,-0.137,0.045,0.083,0.103,0,-0.015,-0.019,0.091,0.034,-0.551 (active)
SDHC (UniProt Q99643),-0.017,0.033,-0.015,0.033,-0.013,0.17,0.104,0.102,0.008,0.02,0.095,0.004,0.025,-0.055,-0.185,0.012,-0.286,-0.086,0.193,0.108
SCCPDH (UniProt Q8NBX0),-0.047,-0.021,0.079,-0.065,0.019,0.051,0.037,0.03,0.011,0.064,-0.005,0.061,0.031,0.059,0.156,0.038,-0.032,-0.073,-0.031,0.023
RPP25L (UniProt Q8N5L8),0.274 (active),-0.004,-0.029,0.031,-0.001,0.041,0.014,-0.065,0.01,0.01,-0.102,0.021,-0.004,0.049,-0.015,-0.293,0.035,-0.002,-0.014,-0.288 (active)
RNASET2 (UniProt O00584),0.027,-0.007,-0.006,0.002,0.012,-0.014,-0.001,-0.027,0.034,0.052,0.028,0.042,0,-0.082,0.029,-0.206,-0.004,-0.014,0.045,-0.061
SH3GL1 (UniProt Q99961),0.024,0.068,0.013,0.003,0.058,0.022,0.019,0.004,-0.047,-0.045,-0.09,-0.021,-0.059,0.052,-0.097,-0.238,0.013,0.032,0.018,0.037
RABGGTA (UniProt Q92696),0.068,0.018,0.065,0.001,0.063,0.025,0.036,0.043,0.005,0.122,0.064,-0.021,-0.02,-0.038,-0.021,0.049,-0.041,-0.027,0,0.046
RSRC1 (UniProt Q96IZ7),0,0.135,-0.148,0.071,-0.033,-0.057,-0.026,-0.073,0.016,-0.1,-0.062,0.034,-0.178,-0.01,0.056,-0.071,0.009,-0.017,-0.012,0.047
SETD3 (UniProt Q86TU7),0.01,-0.007,0.04,0.009,0.06,0.002,0.031,0.004,-0.015,0.044,-0.007,0.011,-0.018,-0.041,-0.013,0.027,-0.022,0.002,-0.03,0.05
